From PubChem
Hits are enriched below; roughly 3.1% of the tested compounds scored in any of these assays.
Nrf2 activator: activators of Nrf2 (ARE) signaling; 0.31% of 410,000 active; AREc32 ARE-luciferase reporter (MCF7-derived line), luminescence, 24 h; AID 624171; Potency, µM (doses to about 46.1 µM), inactives show top-dose activation, hits mostly activators; further: potency means the concentration at half of the fitted maximal effect; % of control where 0% means no effect; nearly all actives have a fitted effect of over 65% in size
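AREc32_Fluc, 1000 cells/well, OPTI-MEM + 5% FBS, o/n 37 deg C 5% CO2; 23 nL cpd by pin tool, 24 hr; Steady-Glo 30 min RT, luminescence.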
ELG1 repair inh: ELG1-dependent DNA repair inhibition | HEK293T ELG1-luciferase reporter, luminescence, 16 h; DNA damage induced by 5-fluorouridine | Potency, µM (titrated, usually from 46.1 µM), without a hit: top-dose activity change, negative = inhibition, hits mostly inhibitors | 2.3% of 330,000 active | AID 504467; further: potency means the concentration at half of the fitted maximal effect; on the % scale 0 is the no-effect control and ±100 the full control effect; nearly all actives have a fitted effect of over 55% in size
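HEK293T cells expressing luciferase-tagged ELG1 (2,000/well) received 5-Fluorouridine plus compound or DMSO for 16 hr at 37 °C. Luciferase was read by ONE-Glo luminescence after 30 min at room temperature.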
BRCA1 expr up: BRCA1 expression activation; MCF7-BRCA1-FFLuc reporter, luminescence, 48 h; response scale: scaled: vehicle 0%, 10 µM genistein 100%; AID 624202; 1.1% of 380,000 active; Potency, µM (titrated, usually from 46.1 µM), for inactives: at the top dose activation, most hits filed as activators; further: potency means the concentration at half of the fitted maximal effect; nearly all actives have a fitted effect of over 80% in size
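MCF7 cells carrying a BRCA1-firefly luciferase reporter (2000 cells/well, phenol-red free MEM) were attached for 2 h at 37 °C, then given compounds for 48 h. Luminescence was read 15 min after luciferase reagent; activity normalized to genistein (10 microM) and DMSO.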
IL-2 act: activators of IL-2. activation, % (series mostly up to about 46 µM). IL-2 activation reporter assay, cell-based qHTS; stimulated with anti-CD3/CD4/CD28 beads; in transgenic mouse T cells. AID 652025. 0.065% of 360,000 active; in the data active means activation above about 50%; inconclusive means mostly about 30% to 49%; further: 0% is about no effect
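EGFP and DsRed fluorescence is measured by plate cytometry in unstimulated transgenic mouse T cells exposed to compound for 60 minutes, then stimulated 18 hours at 37 degrees C with anti-CD3/anti-CD4 beads plus anti-CD28.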
Numbers without * were called inactive; ? = inconclusive; . = no result given; [ ] = dose if it differs, or a comment. Unless noted, the call rests on the fitted dose curve; in most records, active means well fitted curve in the direction sought with a large enough effect; inconclusive means small, poorly fitted or top-dose-only effect, or another doubt; inactive means no such curve, though single readings can be large; an effect the other way counts as inactive or inconclusive.

SMILES	Nrf2 activator	ELG1 repair inh	BRCA1 expr up	IL-2 act
Cc1ccc(NC(=O)CNC(=O)c2ccco2)cc1	-1%	?	11µM*	-3
Cc1cc(-n2c(C)cc(C(=O)CSc3ccccn3)c2C)no1	3%	?	4µM*	-1
COc1ccccc1/C=N/Nc1nncc2ccccc12	3%	?	10µM*	0
COc1ccc(OCc2nc3ccccc3n2Cc2ccc(C(C)(C)C)cc2)cc1	0%	.	4.5µM*	.
O=c1oc2ccccc2c(O)c1/C=C1\C=Nc2ccccc21	13%	-4%	-29%	0
COCCn1c(SCC(=O)Nc2ccc(N3CCOCC3)cc2)nc2ccccc21	0%	-11%	1%	0
CC(=O)Nc1nc2nc(-c3ccccc3)cc(-c3ccccc3)n2n1	1%	-26%	7%	-1
CCCn1c2c(c(=N)c3c1CCC3)CCC2	-1%	18µM*	-54%	2
Cc1c(Cl)cccc1Nc1nc(N)nc(CSCCO)n1	3%	6%	19%	-4
COc1ccc(CNC(=O)c2ccc(-c3nc(CSc4ccc(C)cc4)c(C)o3)cc2)c(OC)c1	1%	.	.	.
COCOCCn1cc(CN2CCS(=O)(=O)N(Cc3ccc(-c4ccc(Cl)c(Cl)c4)cc3)C(C)C2=O)nn1 (centres undefined)	-2%	.	-68%	-2
CC1CCN(S(=O)(=O)c2ccc3[nH]ccc3c2)CC1	2%	.	.	.
c1ccc(CSc2nnc3c4ccccc4c4ccccc4c3n2)cc1	.	-3%	.	.
COc1ccc(NC(=O)c2oc3ccccc3c2NC(=O)C23CC4CC(CC(C4)C2)C3)c(OC)c1	0%	.	7%	.
Cc1cc(/C=N/NC(=O)c2ccncc2)c(C)n1-c1ccccc1	5%	?	7.9µM*	1
Cc1ccc(C)c(N2CCN(C(=O)CCCn3c(=S)[nH]c4cc5c(cc4c3=O)OCO5)CC2)c1	2%	9.2µM*	1%[1.84 µM]	1
CCc1ccc(-c2nc(CSCC(=O)N3CCN(c4ncccn4)CC3)c(C)o2)cc1	0%	15µM*	-25%	-4
O=C(Nc1ccc(F)cc1)C(c1ccccc1OC(F)(F)F)N1CCN(c2cccc(C(F)(F)F)n2)CC1 (centres undefined)	.	.	.	-1
N#CCSc1nccc(/C=C/c2ccccc2)n1	11µM*	?	-34%	-1
CC(C)(C)OC(=O)C[C@H]1C/C=C\C[C@@H](CC(=O)N[C@H](CO)Cc2ccccc2)C(=O)N2CCC[C@H]2COC1=O	-1%	?	-7%	0
CC(=O)N1c2ccc(Cl)cc2C2OCCC2C1c1ccco1 (centres undefined)	-1%	-6%	17%	2
COc1ccc(N2CCN(C(CNC(=O)C(=O)NCCCN(C)C)c3cccnc3)CC2)cc1 (centres undefined)	1%	.	.	.
O=C(Nc1ccc(F)cc1F)c1ccc2ncsc2c1	3%	?	5µM*	-2
C=C(C)Cn1c(=O)c2c(nc3n2CCCN3CCc2ccccc2)n(C)c1=O	0%	16µM*	-10%	-4
COc1cccc(-c2cc(C(F)(F)F)n3nc(C)c(-c4ccccc4)c3n2)c1	0%	.	13%	.
SMILES	Nrf2 activator	ELG1 repair inh	BRCA1 expr up	IL-2 act
CCCC(=O)Nc1nnc(-c2ccc3c(c2)OCCO3)o1	0%	?	6.3µM*	-1
CC(=O)ON(C(C)=O)c1ccc(/C=C2\C=Cc3ccccc32)cc1	.	.	71%	.
COc1ccc(Br)cc1CNC(=O)C1CCCCN1S(=O)(=O)c1ccc(F)cc1 (centres undefined)	3%	.	.	.
COC(=O)c1sc(-c2ccc(Cl)cc2)cc1N	7%	?	4µM*	-2
O=C(COc1ccc(F)c(Cl)c1)c1ccc[nH]1	4%	?	93%	1
CCc1ccccc1NC(=O)Cn1nc2c3cc(F)ccc3n(Cc3cccc(C)c3)cc-2c1=O	-1%	.	.	.
COc1ccc(CNC(=O)CSc2ccsc2[N+](=O)[O-])cc1	11%	?	10µM*	3
O=C(NC1=NCCS1)c1ccc(-c2ccc(Cl)cc2)o1	0%	?	2.8µM*	-2
CC(C)c1ccc(-c2nnc3n(CCc4ccccc4)c(=O)c4ccccc4n23)cc1	3%	.	.	.
Clc1ccc(-c2noc(COc3ccccc3)n2)cc1	0%	?	?	-3
N#Cc1cc2c(nc1SCC1COc3ccccc3O1)CCC2 (centres undefined)	12%	?	8.9µM*	5
COc1cc2c(cc1OC)C(C)N(C(=O)c1cc3c(C)cc(C)cc3[nH]1)CC2 (centres undefined)	0%	16µM*	-31%	-2
CN(c1ccccc1)S(=O)(=O)c1cccc(NC(=O)C2=NN(c3ccccc3)C(=O)CC2)c1	4%	7.3µM*	-35%	-1
CCCN1Cc2cccc(C(=O)Nc3cccc(C(=O)OCC)c3)c2C1=O	0%	.	.	.
Cc1ccc(NC(=O)Cn2c(=O)n(Cc3ccc4c(c3)OCO4)c(=O)c3ccc(C(=O)NC4CCCCC4)cc32)cc1	0%	.	16%	.
CCOC(=O)c1ccc(NC(=O)c2nc[nH]c2C(=O)N[C@@H](Cc2ccccc2)C(=O)OC(C)(C)C)cc1	0%	23µM*	-53%	-1
CSc1cccc(NC(=O)C2CCN(S(=O)(=O)c3ccc(F)cc3)CC2)c1	1%	.	-14%	0
CC1(C(=O)Nc2ccc3c(c2)OCCO3)CN(S(C)(=O)=O)CC(=O)N1CCCn1ccnc1 (centres undefined)	.	.	.	0
Cn1ncc2c(Nc3ccc(Br)cc3)nc(Nc3ccc(Br)cc3)nc21	7%	23µM*	-96%	-2
CC1CC(Nc2ccccc2)c2ccccc2N1C(=O)c1cccnc1 (centres undefined)	0%	16µM*	-39%	-1
COc1cccc(CN(Cc2ccccc2F)S(=O)(=O)c2ccc(S(=O)(=O)NCc3ccccc3)cc2)c1	0%	1%	-29%	0
COc1ccc(S(=O)(=O)N2CCN(CC(=O)Nc3ccc(Cl)c(C(F)(F)F)c3)CC2)cc1	0%	.	-60%	.
O=C(CN1CCN(c2ccc(O)cc2)CC1)Nc1cc(S(=O)(=O)N2CCCC2)ccc1Cl	3%	23µM*	-53%	-1
O=C(Nc1ccc2c(c1)OCO2)c1c(F)cccc1F	0%	?	4.5µM*	4
OC1CCCN(c2c3c(nc4cc(-c5cccc(F)c5)nn24)CCCC3)C1 (centres undefined)	6%	?	73%	-5
COc1cc2c3nnc(-c4ccc(F)cc4)c-3cn(Cc3ccccc3)c2cc1OC	8%	-4%	-9%	199*
COC(=O)CNC(c1ccccc1)c1cc(C)ccc1NC(=O)c1cccc(Cl)c1 (centres undefined)	0%	18µM*	-27%	-2
COc1ccc(Cc2nc3ccc(C(=O)NCCCSC)cc3o2)cc1OC	6%	?	13µM*	0
